# Measured values from PubChem BioAssay (NCATS).
# Results filed as inconclusive are left out. The source made the active and inactive calls. Calls follow the shape of the dose curve; as a rule, active = well fitted inhibition curve with a large enough effect; inconclusive = small, poorly fitted or top-dose-only effect; inactive = flat fitted curve, though single readings scatter.
# Test system: MCC-26
# Assay: qHTS assay to identify novel small-molecules to repurpose for Merkel cell carcinoma treatment (AID 1296009); also: nearly all actives have a fitted effect of over 60% in size
# Conditions: MCC and control cell lines, CellTiter-Glo viability, 72 h; series mostly up to 46 µM; activity change, negative = cytotoxicity: at the top concentration
# Method in brief: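 After compound transfer in DMSO, plates were kept 72 hr at 37 degree celsius. Luminescent ATP signal from CellTiter-Glo served as viability measure, normalized against DMSO and no-cell controls.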
# % is scaled to controls: 0 for no effect and ±100 for the full control effect; potency is read from the fitted curve at half-maximal effect.
Compound,"activity change, negative = cytotoxicity",Potency
O=C1c2cccc(O)c2C(=O)c2c(O)cc(CO)cc21,-21.2% (inactive),
CC(=O)O[C@H]1C[C@@H]2CC[C@H]3[C@H]4C[C@H]([N+]5(C)CCCCC5)[C@@H](OC(C)=O)[C@@]4(C)CC[C@@H]3[C@@]2(C)C[C@H]1N1CCCCC1,0.895% (inactive),
CN(C)CC[C@H](c1ccc(Cl)cc1)c1ccccn1,-3.06% (inactive),
CCCCCCCN(CC)CCCC(O)c1ccc(NS(C)(=O)=O)cc1 (configuration not stated),-2.04% (inactive),
C[C@H](NC(=O)Cc1cc(F)cc(F)c1)C(=O)N[C@H](C(=O)OC(C)(C)C)c1ccccc1,-6% (inactive),
Cc1noc(-c2ccc(CSCCC(=O)O)cc2)c1NC(=O)OC(C)c1ccccc1Cl (configuration not stated),-1.51% (inactive),
O=[N+]([O-])c1cn2c(n1)OC[C@@H](OCc1ccc(OC(F)(F)F)cc1)C2,-12% (inactive),
C[C@H](NC(=O)[C@@H](O)c1cc(F)cc(F)c1)C(=O)N[C@@H]1C(=O)N(C)c2ccccc2-c2ccccc21,-13.3% (inactive),
O=c1ccn([C@@H]2O[C@H](CO)[C@H](O)[C@@H]2F)c(=O)[nH]1,0.0235% (inactive),
OC[C@@H](O)[C@@H](O)[C@H](O)[C@@H](O)CO,3.59% (inactive),
CC(=O)N1CCN(c2ccc(OCc3nn(C)c(C)c3-c3cccc4c(CCCOc5cccc6ccccc56)c(C(=O)O)n(Cc5cccnc5)c34)cc2)CC1,,16.6 µM (active)
CN[C@H](CC(C)C)C(=O)N[C@H]1C(=O)N[C@@H](CC(N)=O)C(=O)N[C@@H]2C(=O)N[C@H]3C(=O)N[C@H](C(=O)N[C@H](C(=O)O)c4cc(O)cc(O)c4-c4cc3ccc4O)[C@H](O)c3ccc(c(Cl)c3)Oc3cc2cc(c3O[C@@H]2O[C@H](CO)[C@@H](O)[C@H](O)[C@@H]2O[C@H]2C[C@](C)(N)[C@H](O)[C@H](C)O2)Oc2ccc(cc2Cl)[C@H]1O,8.35% (inactive),
